Results published in PubChem BioAssay AID651568 (National Center for Advancing Translational Sciences (NCATS), 2012).
Hit rate of the full screen: of about 1,200 compounds, about 55 (5%) were called active. Not shown: some 15% with an inconclusive outcome. Many of the other results were omitted from the sample, so actives are more common in it than they were. Values without a mark were called inactive. Calls come from the whole dose curve; as a rule, active = well fitted inhibition curve with a large enough effect; inconclusive = small, poorly fitted or top-dose-only effect; inactive = no such curve, though single readings can be large or run the other way.
% is set by controls: 0 for no effect and ±100 for the full control effect; potency is the fitted concentration of half-maximal effect.

Assay: qHTS Assay to Find Inhibitors of Chronic Active B-Cell Receptor Signaling: Hit Validation in Renilla Reporter Assay; note: nearly all actives have a fitted effect of over 70% in size
Conditions: TMD8 IkB-Renilla luciferase reporter, NF-kB signaling; series mostly up to 57.5 µM; activity change, negative = inhibition: at the top concentration
Text: Diffuse large B-cell lymphoma (DLBCL) is the most common category of non-Hodgkin lymphoma, with ~20,000 new cases per year in the United States. DLBCL should be regarded as a collection of different neoplasms. Microarray gene expression analysis has defined two principal types of DLBCL, named for their similarity to normal B cell stages or activation states: a germinal center B-cell (GCB) type, and an activated B-cell (ABC) type. In ABC-DLBCL, a constitutive high-level activity of the NF-kappaB family of transcription factors has been observed (1) and NF-kappaB target genes are more highly expressed in ABC primary tumors than in GCB tumors. Functional studies have shown a constitutive high-level activity of the IkappaB (inhibitor of kappa-B) kinase (IKK) complex. […] Further analysis of DLBCL primary tumors for NF-kappaB target gene expression imply that although CARD11 is required for constitutive IKK activity in all ABC-DLBCL lines, mutations in CARD11 may be the root cause of IKK activation only in lines or tumors with such mutations. In other words, CARD11 mutations may explain NF-kappaB activation in only 10% of ABC-DLBCL cases. […] This process has been termed 'chronic active BCR signaling' (CABS). The goal of this screen is to find small-molecule inhibitors of the CABS pathway found in ABC-DLBCL lines using a cell-based assay that measures IkappaBalpa stability, which has already been extensively validated in the OCI-Ly3 line (PubChem AID:445; REF: 4). […] Hits from the primary screen were tested in this orthogonal secondary assay. NIH Molecular Libraries Probe Production Network [MLPCN] NIH Chemical Genomics Center [NCGC] MLPCN Grant: R03 DA031086 PI Name: Dr. R. Eric Davis
The IkB-Photinus/Renilla reporter assay differs from the primary assay in that the reporters are constitutively expressed, and based on luciferases that are different from the click beetle luciferases and each other. These differences should help to eliminate artifactual sources of activity specific to the primary assay. This assay uses the Dual-Glo substrate from Promega; extensively validated in a 96-well format, it could be converted to a smaller-well format. All lines needed for the IkB-Photinus/Renilla assay have already been prepared and extensively validated
With `Cc1c(CCC(=O)NCCC(=O)O)c(=O)oc2c(C)c3oc4c(c3cc12)CCCC4` the “activity change, negative = inhibition” value was -15.5%.
For `CCn1c2ccccc2c2cc(NC(=O)c3cc(OC)cc(OC)c3)ccc21`, the “activity change, negative = inhibition” value was 2.33%.
In the case of `COc1cc(OC)cc(-c2cc3cc4c(cc3cn2)OCO4)c1`, the “activity change, negative = inhibition” value is reported as -4.56%.
For `COc1ccc(C2CC(c3ccc(OC)c(OC)c3)=NN2C(=O)c2ccccc2)cc1` (stereo not drawn), the “activity change, negative = inhibition” value was -1.47%.
With `CC(C)n1c(SCC(=O)Nc2ccccc2)nc2c1c(=O)n(C)c(=O)n2C` the “activity change, negative = inhibition” value was -2.3%.
In the case of `COc1ccc(-c2sc3cc(OC)c(OC)cc3c2C#CC(C)(C)O)cc1`, the “activity change, negative = inhibition” value is reported as 6.22%.
For `CC1=NN(C(N)=S)C(=O)C1N=Nc1cccc([N+](=O)[O-])c1` (stereo not drawn), the “activity change, negative = inhibition” value was -13.6%.
For `Cc1ccc(C(=O)Sc2cccccc2=O)cc1`, the Potency was 6.75 µM (active).
In the case of `Cc1ccccc1NC(=S)N=Nc1c(O)n(C)c2ccc(S(=O)(=O)N3CCOCC3)cc12`, the “activity change, negative = inhibition” value is reported as -22.4%.
For `c1ccc(C2=Nn3c(nnc3-c3n[nH]c4c3CCC4)SC2)cc1`, the “activity change, negative = inhibition” value was -11.8%.
For `COc1cc(OC)cc(C(=O)NCc2ccc3c(c2)CCN3C(=O)c2ccccc2)c1`, the “activity change, negative = inhibition” value was 2.99%.
For `COc1cc(/C=C\C(=O)OCn2nnc3ccccc3c2=O)cc(OC)c1OC`, the “activity change, negative = inhibition” value was 3.59%.
With `Cc1ccc(NC(=S)NC(=O)C2CC2)cc1Cl` the “activity change, negative = inhibition” value was 2.69%.
In the case of `CCC(=NCCc1c(C)[nH]c2ccc(C)cc12)C1=C(O)CC(c2ccccc2)CC1=O` (stereo not drawn), the “activity change, negative = inhibition” value is reported as -14.9%.
For `O=C(NN=C(c1ccccc1)c1ccccn1)c1ccccc1`, the Potency was 26.9 µM (active).
For `Cc1cc(C)n(-c2nc3ccccc3c(=O)n2OCC#N)n1`, the Potency was 16.9 µM (active).
For `O=C(Cc1ccc(-n2c(=O)c3ccccc3n(Cc3ccccc3F)c2=O)cc1)NCC1CCCO1` (stereo not drawn), the “activity change, negative = inhibition” value was -0.408%.
With `CCc1ccc(CNC(=O)Cc2ccc(NC(=O)C3=C(C)OCCS3)cc2)cc1` the “activity change, negative = inhibition” value was 0.25%.
In the case of `COc1ccc(C(=O)n2c(-c3ccco3)nc3ccccc32)cc1`, the “activity change, negative = inhibition” value is reported as 3.66%.
In the case of `CCN(c1cccc(C)c1)S(=O)(=O)c1ccc(-c2cc(C)no2)s1`, the “activity change, negative = inhibition” value is reported as 12%.
For `CNCc1ccccc1Sc1ccc(O)c(O)c1`, the Potency was 10.7 µM (active).
In the case of `COc1ccc(Nc2cc3n(c(=O)n2)CCc2cc(OC)c(OC)cc2-3)c(C)c1`, the “activity change, negative = inhibition” value is reported as -11%.
With `O=S1(=O)C=C(Sc2nc3cc(Cl)ccc3o2)c2ccccc21` the Potency was 8.49 µM (active).
In the case of `COc1ccccc1-c1cc(C(=O)Nc2cccnc2)no1`, the “activity change, negative = inhibition” value is reported as -1.55%.
In the case of `COc1ccccc1C(=O)Nc1ccccc1SC(=O)c1ccccc1OC`, the Potency is reported as 23.9 µM (active).
With `COc1ccccc1/C=N/NC(=S)Nc1cccnc1` the “activity change, negative = inhibition” value was -2.9%.
For `CC[C@]12c3[nH]c4cc(CCC(=O)N(C)C)ccc4c3CCN1C(=O)[C@@H](CC(=O)NCc1ccco1)C[C@@H]2C(=O)N1CCN(C(=O)c2ccco2)CC1`, the “activity change, negative = inhibition” value was 7.44%.
In the case of `CCOc1ccccc1C(=O)N1CCN(c2cccc(Cl)c2)CC1`, the “activity change, negative = inhibition” value is reported as -20.3%.
